Assay outcomes deposited in PubChem BioAssay by National Center for Advancing Translational Sciences (NCATS).
D2 antagonist: HTS Assay for Allosteric Antagonists of the Human D2 Dopamine Receptor: Primary Screen for Antagonists; 340,000 tested, 2% active; inhibition, % at 10 µM; D(2) dopamine receptor (Homo sapiens), P14416; HEK293 TREx D2 cells, calcium flux, dopamine EC80; AID 485344, 2010; in the data active = inhibition above about 30%; inactive = below that, where a call was filed; note: 0% is about no effect
Target sequence (P14416 whole entry, looked up): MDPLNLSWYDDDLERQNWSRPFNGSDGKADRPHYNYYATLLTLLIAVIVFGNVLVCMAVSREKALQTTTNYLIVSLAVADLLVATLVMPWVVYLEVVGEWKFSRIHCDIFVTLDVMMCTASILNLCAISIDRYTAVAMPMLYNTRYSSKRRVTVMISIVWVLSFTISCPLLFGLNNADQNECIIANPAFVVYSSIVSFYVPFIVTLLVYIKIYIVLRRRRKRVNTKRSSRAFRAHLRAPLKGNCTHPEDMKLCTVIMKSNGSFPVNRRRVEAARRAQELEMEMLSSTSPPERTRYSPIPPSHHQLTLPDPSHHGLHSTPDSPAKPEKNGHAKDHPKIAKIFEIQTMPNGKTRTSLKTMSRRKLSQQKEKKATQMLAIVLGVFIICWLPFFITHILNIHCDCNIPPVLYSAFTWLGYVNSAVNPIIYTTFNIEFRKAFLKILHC
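Cells plated overnight at 30 C with tetracycline; no-wash calcium dye, 30–90 min RT; 10 s baseline; compound pinned; 180 s read; EC80 dopamine added; another 180 s read.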
D2 PAM-1: HTS Assay for Positive Allosteric Modulators of the Human D2 Dopamine Receptor: Primary Screen for Potentiators; AID 485347, 2010; potentiation, % at 10 µM; HEK293 T-REx D2, calcium flux, EC20 dopamine potentiation; 340,000 tested, 0.34% active;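 active = potentiation over 3 SD above the plate norm, cut at about 30% in these data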; note: 0% is about no effect
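Potentiation of an EC20 dopamine calcium response measured kinetically over 180 s, after a preceding 180 s compound-only read flagging agonists. Cells: inducible Hek293 Trex D2 line, 4000/well, cultured overnight at 30 C before dye loading.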
D2 ag-1: Beta-Arrestin HTS for Positive Allosteric Modulators of the Human D2 Dopamine Receptor: Agonists. D(2) dopamine receptor (Homo sapiens), P14416. DiscoveRx PathHunter D2 beta-arrestin, luminescence, 90 min; 100% = 57 uM dopamine signal. activation, % (test concentration not listed). 360,000 tested, 0.084% active. AID 624465, 2012; in the data active = activation above about 40%; inconclusive = between about 15% and that limit
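Agonist mode: compounds alone added to overnight-plated D2 PathHunter cells for 90 min at 37 C, with 57 uM final dopamine (EC100) defining full response. Beta-arrestin recruitment detected by chemiluminescent reagent, read after 1 h at ambient temperature.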
D2 ag-2: HTS Assay for Allosteric Agonists of the Human D2 Dopamine Receptor: Primary Screen for Agonists; D(2) dopamine receptor (Homo sapiens), P14416; HEK293 T-REx D2 cells, calcium flux agonist mode; activation, % at 2 µM; 340,000 tested, 0.53% active; AID 485358, 2010;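 active = activation over 3 SD above normal in the single-dose calcium agonist read, cut at about 30% in these data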; note: 0% is about no effect
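In this primary screen, compounds producing a positive calcium signal within 180 s of addition to tetracycline-induced, force-coupled HEK293 Trex D2 cells are flagged; cells are dye-loaded with a no-wash calcium kit beforehand.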
D2 PAM-2: Beta-Arrestin HTS for Positive Allosteric Modulators of the Human D2 Dopamine Receptor: Potentiators | DiscoveRx D2 beta-arrestin cells, luminescence, 90 min; 100% = 57 uM dopamine signal | D(2) dopamine receptor (Homo sapiens), P14416 | 360,000 tested, 0.23% active | potentiation, % (concentration not given with the values); in the data active = potentiation above about 50%; inconclusive = mostly about 30% to 49%
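PathHunter beta-arrestin assay in DiscoveRx D2 cells. Compounds were added with an EC20 of dopamine (50 nM final) for 90 min at 37 deg C. Luminescence was read 1 h after detection reagent, with 57 uM dopamine as the EC100 control.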
Numbers without * were called inactive. In the library only some 2.4% were active in any assay of this set; here they are far more common.

Results for c1ccc(-c2ccccc2OCCOCCN2CCCCC2)cc1 ?
D2 antagonist: 87*; D2 PAM-1: -25; D2 ag-1: -6; D2 ag-2: 0; D2 PAM-2: -26

Results for Cc1cc2c(N=O)c(NO)ccc2[nH]1 ?
D2 ag-1: 15; D2 PAM-2: 63*

How did Cc1ccc(NC(=O)N2CCCC2C(=O)NCC2CCCCC2)cc1 (stereo not drawn) do in these assays?
D2 antagonist: 35*; D2 PAM-1: -5; D2 ag-1: -1; D2 ag-2: 0; D2 PAM-2: -6

What do the screens show for `COc1ccc(CC(=O)Nc2sc3c(c2C(N)=O)CCCC3)cc1OC`?
D2 antagonist: 3; D2 PAM-1: 2; D2 ag-1: 6; D2 ag-2: 0; D2 PAM-2: 5

Results for O=C(COc1ccc(F)cc1)NCCc1nc2ccccc2[nH]1 ?
D2 PAM-1: -8; D2 ag-2: -1

Results for CCN(CC)CCn1c(=N)n(CCOc2ccccc2Cl)c2ccccc21 ?
D2 PAM-1: 16; D2 ag-2: 0

How did Cc1cc(C)nc(SCC(=O)c2ccc([N+](=O)[O-])cc2)n1 do in these assays?
D2 antagonist: 22; D2 PAM-1: -6; D2 ag-1: 3; D2 ag-2: 0; D2 PAM-2: 76*

How did COc1ccc(C(=O)c2ccc(N3CCN(C4CC(=O)NC4=O)CC3)cc2)cc1F (stereo not drawn) do in these assays?
D2 antagonist: 34*; D2 PAM-1: 3; D2 ag-1: -1; D2 ag-2: 0; D2 PAM-2: 14

Results for COc1ccc(-c2cc(C(F)(F)F)n3nc(C(=O)NCc4ccco4)cc3n2)cc1 ?
D2 antagonist: 14; D2 PAM-1: 16; D2 ag-1: -2; D2 ag-2: 0; D2 PAM-2: -8

What do the screens show for `CCOC(=O)c1c(-c2ccc(OC)cc2)csc1NC(=O)CNCc1ccco1`?
D2 antagonist: 3; D2 PAM-1: 1; D2 ag-1: 1; D2 ag-2: -1; D2 PAM-2: -7

What do the screens show for `COc1ccc(Cc2nc3c4cnn(-c5ccccc5Br)c4ncn3n2)cc1`?
D2 PAM-1: 12; D2 ag-2: -1

Results for O=C(NN=C1CCCC1)c1ccn[nH]1 ?
D2 antagonist: 42*; D2 PAM-1: -1; D2 ag-1: -2; D2 ag-2: 0; D2 PAM-2: 8

Results for Cc1cccc2c3c([nH]c12)CCN(C)C3 ?
D2 antagonist: 66*; D2 PAM-1: -28; D2 ag-1: -4; D2 ag-2: 2; D2 PAM-2: -24

How did FC(F)Oc1ccc(NC(=S)NC2CCCCCCC2)cc1 do in these assays?
D2 antagonist: 33*; D2 PAM-1: 15; D2 ag-1: -3; D2 ag-2: 2; D2 PAM-2: 2

What do the screens show for `Cc1ccc(S(=O)(=O)c2nnn3c2nc(NC2CCCCC2)c2sccc23)cc1C`?
D2 PAM-1: 5; D2 ag-2: -1

Results for O=S(=O)(Nc1ccccn1)c1ccc(Cl)c2ccccc12 ?
D2 antagonist: 31*; D2 PAM-1: -2; D2 ag-1: 2; D2 ag-2: -1; D2 PAM-2: 1

What do the screens show for `c1ccn2c(SCc3ccc4c(c3)OCCO4)nnc2c1`?
D2 antagonist: -5; D2 PAM-1: 8; D2 ag-1: -2; D2 ag-2: 0; D2 PAM-2: -4

Results for COc1ccc(-c2cc(C(F)(F)F)nc(SCC(=O)NCCc3ccccc3)n2)cc1OC ?
D2 PAM-1: 19; D2 ag-2: -1

Results for CC(C)C(NC(=O)c1ccco1)C(=O)NCC(c1ccco1)N(C)C (stereo not drawn) ?
D2 antagonist: 12; D2 PAM-1: 33*; D2 ag-1: -3; D2 ag-2: 0; D2 PAM-2: -7

What do the screens show for `CCc1ccc(C(c2ccccc2)c2c(C)[nH]c3ccccc23)s1` (stereo not drawn)?
D2 PAM-1: 1; D2 ag-2: 0

How did O=C1NC(=O)C(Nc2cccc3ccccc23)S1 (stereo not drawn) do in these assays?
D2 antagonist: 6; D2 PAM-1: 4; D2 ag-1: 3; D2 ag-2: -1; D2 PAM-2: 63*

How did Cc1ccc(C)c(N2CCN(CCCNC(=O)C3COc4ccccc4C3)CC2)c1 (stereo not drawn) do in these assays?
D2 PAM-1: -24; D2 ag-2: 1

What do the screens show for `CCOc1ccc(-c2c(C(=O)N/N=C/c3cccs3)nnn2-c2nonc2N)cc1`?
D2 antagonist: 16; D2 PAM-1: 23; D2 ag-1: inconclusive; D2 ag-2: 1; D2 PAM-2: -9

What do the screens show for `COc1ccc(F)cc1C(=O)C1CCCN(Cc2cccn2-c2cccnc2)C1` (stereo not drawn)?
D2 antagonist: 74*; D2 PAM-1: -38; D2 ag-1: -4; D2 ag-2: 1; D2 PAM-2: -20

How did CC(C)N(C(=O)CN1C(=O)C(=O)c2ccccc21)c1ccccc1 do in these assays?
D2 antagonist: 36*; D2 PAM-1: 0; D2 ag-1: -3; D2 ag-2: 2; D2 PAM-2: -2

What do the screens show for `Cc1cc(NC(=O)CCC(=O)N(c2ccc(C)c(F)c2)C(C(=O)NC2CCCC2)c2ccco2)no1` (stereo not drawn)?
D2 PAM-1: -1; D2 ag-1: 1; D2 PAM-2: -4

Results for CC(O)CNCCOc1ccccc1OCc1ccccc1 (stereo not drawn) ?
D2 antagonist: 45*; D2 PAM-1: -34; D2 ag-1: -9; D2 ag-2: -3; D2 PAM-2: -9

What do the screens show for `CCCN1C(=O)C(NC(=O)c2ccccc2OC)(C(F)(F)F)C(C(=O)OC)=C1C` (stereo not drawn)?
D2 PAM-1: -4; D2 ag-2: 1

How did COc1cccc(-c2noc(-c3cc(C(C)C)[nH]n3)n2)c1OC do in these assays?
D2 PAM-1: -5; D2 ag-2: 0

How did O=C(CSc1nnc(-c2ccccc2)o1)c1ccc2c(c1)OCCO2 do in these assays?
D2 antagonist: 3; D2 PAM-1: 6; D2 ag-1: 0; D2 ag-2: 0; D2 PAM-2: -5
